Test results as given in PubChem BioAssay (NCI).
The panel holds about 79,000 compounds, 15% with a hit somewhere; the sample as a whole holds those more often. Unmarked numbers belong to inactive results. Activity calls are given as the source filed them. Cut-off read from the data, not from the text of the source: active = growth inhibition above about 70%; inactive = the rest. Where a SMILES comes first, the peptide text is derived from it. [ ]: non-standard residue; d: D form. ΔPro = O=C(O)[CH]1C=CCN1

How the values were obtained:
[1] = NCI Yeast Anticancer Drug Screen. Data for the rad50 strain (AID 155);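 note: 0% = growth of vehicle-only cultures of the same strain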; conditions: S. cerevisiae rad50 strain growth inhibition; at 50.0 µM; hits give high values
In short: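 DNA repair mutant yeast, compound exposure, growth read-out; inhibition is taken relative to vehicle.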

[2] = NCI Yeast Anticancer Drug Screen. Data for the mec2-1 strain (AID 157); conditions: S. cerevisiae mec2-1 strain, at 50.0 µM, hits give high values
In short: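 Compounds were applied to mec2-1 yeast cells. Their growth was then compared with that of vehicle-treated cultures to give growth inhibition.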

[3] = NCI Yeast Anticancer Drug Screen. Data for the sgs1 mgt1 strain (AID 161);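 note: 0% = growth of cultures given vehicle only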; conditions: S. cerevisiae sgs1 mgt1 strain, at 50.0 µM, hits give high values
In short: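 Yeast cells carrying a defined DNA-repair defect were exposed to test compounds. Growth inhibition was measured relative to vehicle-treated controls.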

[4] = NCI Yeast Anticancer Drug Screen. Data for the cln2 rad14 strain (AID 165);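 note: 0% = growth equal to vehicle treated cultures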; conditions: S. cerevisiae cln2 rad14 strain, at 50.0 µM, hits give high values
In short: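 Strain: cln2 rad14 yeast, altered in cell cycle control and DNA damage repair. Read-out: growth inhibition vs vehicle.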

[5] = NCI Yeast Anticancer Drug Screen. Data for the bub3 strain (AID 167); conditions: S. cerevisiae bub3 mutant strain, at 50.0 µM, hits give high values
In short: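 In this screen, a yeast mutant lacking normal mitotic checkpoint function is challenged with compound. Relative growth versus vehicle gives the inhibition value.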

[6] = NCI Yeast Anticancer Drug Screen. Data for the mlh1 rad18 strain (AID 175); conditions: S. cerevisiae mlh1 rad18 strain growth inhibition; at 50.0 µM; hits give high values
In short: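 A repair-deficient yeast strain is exposed to test compound, and growth is scored relative to vehicle-treated controls.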

Row | Compound | growth inhibition [1] | growth inhibition [2] | growth inhibition [3] | growth inhibition [4] | growth inhibition [5] | growth inhibition [6]
1 | O=C(NNC(=O)OCc1ccccc1)OCc1ccccc1 | 23.9% | -2.75% | 1.3% | -34.2% | 11.5% | 18.1%
2 | C=C(/C=C/CCCC)NC(=O)OCc1ccccc1 | 13.4% | 12.4% | 8% | -39.5% | 1.25% | 18.9%
3 | S=C(Nc1ccccc1)NC1SNC(=Nc2ccccc2)N1c1ccccc1 (stereo unspecified) | 98.2% (active) | 99.4% (active) | 98.8% (active) | 99.3% (active) | 99.3% (active) | 99% (active)
4 | O=CNCC1(c2ccccc2)CCNCC1 | 2.25% | -3.25% | 8.05% | -1.7% | 4.4% | -4.6%
5 | O=c1[nH]cnc2c1ncn2CCCCc1ccccc1 | 8.4% | -5.25% | 8.45% | 0.9% | 5.7% | 14.8%
6 | CCOC(=O)c1ccc(OC)cc1 | -12.7% | -25.4% | -8.8% | 2.8% | -3.55% | -17.4%
7 | COC(=O)c1ccc(C(=O)OC)cc1 | -12.2% | -26.1% | 15.9% | 12.2% | 8.95% | 11.3%
8 | CCCCCCC1NC(CCCCCC)N2C(CCCCCC)N12 (stereo unspecified) | 28.9% | 16.8% | -2.15% | 0% | 21.6% | -2.7%
9 | O=C1NC(=O)C2(CC3CCCCC3CC2c2ccccc2)N1 (stereo unspecified) | 17.1% | 13.3% | 12.8% | 3.1% | 10.3% | 10.9%
10 | N#C/C(=C/n1c(=S)[nH]c2ccc([N+](=O)[O-])cc21)C(N)=O | -53.3% | -41% | -50.4% | 2.15% | -24% | -70.9%
11 | N#Cc1ccccc1NC(=O)C(=O)C(C(=O)c1ccccc1-c1ccccc1)C1OC(=O)c2ccccc21 (stereo unspecified) | 24.4% | 5.25% | 11.7% | -43% | 2.25% | 0.95%
12 | Cc1cc(O)oc(=O)c1 | -7.7% | -15.1% | -7.2% | -44.4% | 1.85% | -4.85%
13 | CC1C(c2ccccc2)(N(C)C)CS1(=O)=O (stereo unspecified) | -3.15% | -8.5% | -6.4% | -74.7% | 12.7% | -8.6%
14 | CC1OC(OC2C(OC3C[C@@]4(C)C(C[C@H](O)[C@H]5[C@H](C6(C)CCC(C(C)(C)O)O6)CCC54C)[C@]4(C)CC[C@@H](O)C(C)(C)C34)OC(CO)C(O)C2O)C(O)C(O)C1O (stereo partly specified) (tested in a mixture with another compound) | -7.6% | -20.1% | -3.45% | -26.7% | -8.5% | -72.5%
15 | COc1ccc(-c2cc(-c3ccncc3)[nH]c2-c2nccc3ccccc23)cc1 | 94.2% (active) | 82.7% (active) | 97.3% (active) | 79.5% (active) | 73.7% (active) | 85% (active)
16 | N#CC(C(=O)O)C1(c2ccccc2)CCCCC1 (stereo unspecified) | -13% | 4.95% | -5.3% | -16% | 1.1% | -3.45%
17 | CSc1cc2c(cc1[N+](=O)[O-])C(=O)c1cc(F)ccc1-2 | 8.7% | 18.1% | 4.45% | -5.5% | 3.15% | 5%
18 | CCCCN=C1Nc2nc(=NCCCC)nc3c(Br)cc(Br)c(n23)N1 | 37.2% | 20.2% | 5.4% | 23.4% | -4.9% | 21.9%
19 | Cn1c([N+](=O)[O-])cnc1COc1ccc(NC(=O)CN2CCOCC2)cc1 | 27% | 1.05% | 19.9% | 33.2% | 10.3% | 18.2%
20 | CCCCCCCCCCCCCCCCS(=O)(=O)N/N=C/c1ccccc1O | 25.9% | 26.2% | 30.2% | 18.2% | 6.2% | 20.2%
21 | Cc1ccc(C(=O)CC(C#N)c2ccccc2)cc1 (stereo unspecified) | 25.6% | 17.4% | 13.4% | 18.1% | 5.55% | 12.7%

Row | Compound | growth inhibition [1] | growth inhibition [2] | growth inhibition [3] | growth inhibition [4] | growth inhibition [5] | growth inhibition [6]
22 | COc1cccc(C(=O)O)c1[N+](=O)[O-] | -19.1% | -26.6% | -24% | -46.1% | -6.05% | -1%
23 | COC(=O)N/C(C)=N/OCc1ccccc1 | 1.2% | 0.6% | 4.3% | 8.8% | 15% | -11.7%
24 | O=C(O)C1C=CCN1C(=O)C1C=CCN1C(=O)C1C=CCN1 (stereo unspecified) (H-[ΔPro]-[ΔPro]-[ΔPro]-OH; configuration not given here) | -68.7% | -38.6% | -25.5% | 0.05% | 0.25% | -31.5%
25 | CCOC(=O)C1=C(C)N(Cc2ccccc2)C2(O)C1=CC(=O)C(Cl)=C2Cl (stereo unspecified) | 72.8% (active) | 45.5% | 46.8% | 54.9% | 49.5% | 42.4%
26 | c1ccc(-c2ccc(-c3ccccc3)cc2)cc1 | -14.5% | -9.4% | -15.1% | -15.2% | 18.6% | -30.9%
27 | C=Cc1cccc([N+](=O)[O-])c1 | 15.8% | -0.15% | 6.6% | 16.5% | 19.6% | -3.7%
28 | OCCN(/N=C\c1ccc2ccccc2c1)C1=NCCN1 | 15.3% | 6.25% | -22.1% | -28.2% | -2.5% | 5.2%
29 | CCCCCCc1c(C)nc(N)[nH]c1=O | 7.55% | -3.85% | -13.4% | -67.7% | 10% | -1.05%
30 | CN(CC(=O)O)Cc1oc(CO)cc(=O)c1O | -9.45% | -9.5% | -6.1% | -37.5% | -40% | -14.3%
31 | Cc1cccc(/C=N/NC(=S)N2CCCCCC2)n1 | 89.3% (active) | 93.2% (active) | 92.1% (active) | 92.8% (active) | 92.2% (active) | 89% (active)
32 | NCCCCN(CCCN)C(=O)c1ccccc1 | 5.5% | -2.2% | -17.8% | 1.8% | -14.3% | -68.9%
33 | FC(F)(F)c1cc(Br)c2ccc3ncccc3c2n1 | 6.5% | 8.3% | -1.05% | -5.2% | 6.8% | 3.1%
34 | COc1cc2c(cc1N)-c1ccc(N)cc1C2O (stereo unspecified) | 7.55% | 3.65% | -9.05% | 17.3% | 17.1% | 1.05%
35 | C=C1C(=O)OC2CC(=C)C3CC=C(C)C3CC12 (stereo unspecified) | 41.8% | 21.5% | 19% | 41.6% | 25.8% | 44.1%
36 | Cc1nn(-c2ccc(Cl)cc2)c2c1c(=O)[nH]c1ccccc12 | 6% | -3.45% | 1% | -24.6% | -2.05% | -5.05%
37 | OC1c2ccccc2-c2ccccc21 | 35.6% | 0.95% | -15.4% | -22.3% | 6.8% | 25.2%
38 | CC(C)(CCC(=O)O)C(=O)O | -4.15% | -34.1% | -30.5% | 4.95% | -32.9% | -2.9%
39 | CN(C)CC(C(N)=O)C(N)=O | -26.1% | -18.8% | -19.8% | 9.6% | -10.5% | 7.45%
40 | O=C1CC[C@@H](S(=O)(=O)c2ccccc2)[C@H](/C=C/c2ccccc2)O1 | -5.5% | 25.2% | 37.6% | 26.1% | -7.4% | -15.9%
41 | N#Cc1c(O)c(C=O)c(=O)n2c1[nH]c1ccccc12 | -30.6% | -45.5% | -21.7% | -8.15% | 4.05% | -0.05%
